Among the data in PubChem BioAssay (EPA / NIEHS) are AC50 and outcome values, retold here.

Usually AC50 stands for the concentration at which the activity in the assay is half-maximal.

In assay [1] the target is human Peripheral-type Benzodiazepine Receptor (PBR), TSPO (gene 706) (UniProt P30536). Briefly: NVS_MP_hPBR: NovaScreen (NVS) Membrane Protein Assay for human Peripheral-type Benzodiazepine Receptor (PBR) (AID 2283331).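 Note: hits reduce radioligand binding relative to DMSO baseline.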 Put shortly:
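Radioligand displacement on human colonic cell membranes, 1 h incubation; bound radioactivity by filtration and scintillation counting. Primary screen in duplicate at 25 uM single concentration, actives followed up in concentration series; loss of binding versus DMSO.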

Assay [2] deals with rat Peripheral-type Benzodiazepine Receptor (PBR), Tspo (gene 24230) (UniProt P16257). Briefly: NVS_MP_rPBR: NovaScreen (NVS) Membrane Protein Assay for rat Peripheral-type Benzodiazepine Receptor (PBR) (AID 2283335). The gist of the method: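 Rat kidney membranes; radioligand binding with displacement, filter-based scintillation counting, 1 h incubation. Primary screen in duplicate at 25 uM, actives followed in concentration series; loss of binding vs DMSO.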

The target in assay [3] is human Androgen Receptor (AR), AR (gene 367) (UniProt P10275). Briefly: NVS_NR_hAR: NovaScreen (NVS) Nuclear Receptor Binding Assay for human Androgen Receptor (AR) (AID 2283332). Put shortly:
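LnCAP cell-free extract; radioligand displacement read by scintillation counting after 20 h. Primary screen single concentration 25 uM in duplicate, actives then run as concentration series; loss-of-signal fitted relative to DMSO baseline.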

Assay [4] deals with rat Glutamate, NMDA Agonist Site (GluNMDA), Grin1 (gene 24408) (UniProt P35439). Kind of assay: NVS_LGIC_rGluNMDA_Agonist: NovaScreen (NVS) Ligand-Gated Ion Channel Assay for rat Glutamate, NMDA Agonist Site (GluNMDA) (AID 2283327). The gist of the method: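 Rat forebrain membranes, radioligand binding in the agonist-site protocol; 1 h after dosing; filter-based scintillation counting. Single-concentration duplicate screen at 25 uM, then concentration-response up to 50 uM for actives; gain-of-signal vs DMSO.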

The target in assay [5] is rat Oxytocin Receptor (OXT), Oxtr (gene 25342) (UniProt P70536). Briefly: NVS_GPCR_rOXT: NovaScreen (NVS) G Protein-Coupled Receptor Assay for rat Oxytocin Receptor (OXT) (AID 2283330). The gist of the method: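 Radioligand displacement on rat uterine membranes, 1 h incubation, filter-based scintillation counting. Chemicals were screened in duplicate at 25 uM, and those passing threshold were retested in concentration-response up to 50 uM. Loss of binding was fitted versus DMSO.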

Several values for one entry are separate records, joined by “and”; a condition that tells them apart may be missing. Identical values can stand only once. Inconclusive results are not listed. More than one record can exist for a structure, and the calls need not agree. Activity calls are given as the source filed them. Rule for the calls: active = hit-call score of the fitted dose curve at least 0.9, where 1 is the maximum; inconclusive = response in the unintended direction; inactive = score below 0.9.

Sequence of rat Peripheral-type Benzodiazepine Receptor (PBR), Tspo (gene 24230) (P16257 whole entry, looked up): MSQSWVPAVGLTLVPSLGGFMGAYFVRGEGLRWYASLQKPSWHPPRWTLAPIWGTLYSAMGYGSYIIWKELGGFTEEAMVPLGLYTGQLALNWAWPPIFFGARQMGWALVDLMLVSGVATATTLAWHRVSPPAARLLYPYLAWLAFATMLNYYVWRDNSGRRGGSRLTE
Sequence of human Peripheral-type Benzodiazepine Receptor (PBR), TSPO (gene 706) (P30536 whole entry, looked up): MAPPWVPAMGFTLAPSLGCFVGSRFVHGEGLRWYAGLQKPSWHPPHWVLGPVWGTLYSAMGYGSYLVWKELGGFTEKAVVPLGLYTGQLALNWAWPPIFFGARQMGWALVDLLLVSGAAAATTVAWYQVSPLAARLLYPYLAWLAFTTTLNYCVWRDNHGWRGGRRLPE
Sequence of human Androgen Receptor (AR), AR (gene 367) (P10275 whole entry, looked up): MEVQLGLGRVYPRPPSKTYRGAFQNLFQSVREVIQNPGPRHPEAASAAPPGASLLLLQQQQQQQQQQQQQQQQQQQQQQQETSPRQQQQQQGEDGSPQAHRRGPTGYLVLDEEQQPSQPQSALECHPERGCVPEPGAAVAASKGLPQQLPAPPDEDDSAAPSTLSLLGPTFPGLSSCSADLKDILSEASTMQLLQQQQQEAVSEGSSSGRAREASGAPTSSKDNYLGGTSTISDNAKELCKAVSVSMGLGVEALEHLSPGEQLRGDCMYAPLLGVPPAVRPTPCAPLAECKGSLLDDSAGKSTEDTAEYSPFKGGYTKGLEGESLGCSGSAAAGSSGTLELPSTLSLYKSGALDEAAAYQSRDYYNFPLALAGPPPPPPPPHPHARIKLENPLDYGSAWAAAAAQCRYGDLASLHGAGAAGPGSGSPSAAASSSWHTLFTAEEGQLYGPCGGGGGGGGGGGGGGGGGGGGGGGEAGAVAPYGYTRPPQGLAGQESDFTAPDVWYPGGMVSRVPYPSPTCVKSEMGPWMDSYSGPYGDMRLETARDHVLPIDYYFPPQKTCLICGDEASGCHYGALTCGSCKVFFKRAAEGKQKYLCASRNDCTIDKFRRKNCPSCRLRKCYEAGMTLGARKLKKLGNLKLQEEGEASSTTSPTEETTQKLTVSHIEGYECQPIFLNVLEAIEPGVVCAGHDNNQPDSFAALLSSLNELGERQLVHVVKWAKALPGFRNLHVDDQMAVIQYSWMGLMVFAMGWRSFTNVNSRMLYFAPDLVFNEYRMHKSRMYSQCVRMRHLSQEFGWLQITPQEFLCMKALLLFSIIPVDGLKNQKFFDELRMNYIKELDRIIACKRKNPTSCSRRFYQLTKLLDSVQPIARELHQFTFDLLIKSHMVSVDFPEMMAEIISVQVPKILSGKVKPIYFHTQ
Sequence of rat Oxytocin Receptor (OXT), Oxtr (gene 25342) (P70536 whole entry, looked up): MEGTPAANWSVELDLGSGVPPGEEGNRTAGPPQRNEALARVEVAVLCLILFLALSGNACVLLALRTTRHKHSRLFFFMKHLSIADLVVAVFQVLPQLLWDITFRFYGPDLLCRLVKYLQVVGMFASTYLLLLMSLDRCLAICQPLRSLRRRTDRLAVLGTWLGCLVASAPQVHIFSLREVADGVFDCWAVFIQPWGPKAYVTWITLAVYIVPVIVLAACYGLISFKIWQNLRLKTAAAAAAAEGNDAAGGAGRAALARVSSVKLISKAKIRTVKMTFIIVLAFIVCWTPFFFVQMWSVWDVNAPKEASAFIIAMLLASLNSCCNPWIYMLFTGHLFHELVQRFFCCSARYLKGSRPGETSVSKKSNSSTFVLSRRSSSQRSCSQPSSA

As to `CCOP(=S)(OCC)SCn1c(=O)oc2cc(Cl)ccc21`, the AC50 was 2.65 µM (active) in assay [1] and 4.01 µM (active) in assay [2].
Consider `CNC(=O)ON=CC(C)(C)SC`, for which, in assay [1], the compound was called inactive.
In the case of `CCOC(=O)CC(SP(=S)(OC)OC)C(=O)OCC` (stereo not drawn), the AC50 in assay [1] was 2.17 µM (active); in assay [3], 25 µM (active); in assay [2], 10.5 µM (active).
With `CCCCC(CC)COC(=O)c1ccccc1C(=O)OCC(CC)CCCC` (stereo not drawn), in assay [4], the compound was classed as inactive. Further, the values for the concentration at half-maximal activity (AC50) in assay [1] and in assay [2] were 8.75 µM (active) and 15.6 µM (active), respectively.
As to `C=CC1(C)OC(=O)N(c2cc(Cl)cc(Cl)c2)C1=O` (stereo not drawn), the compound was called inactive in assay [5], in assay [1] and in assay [2]. The AC50 in assay [2] was 2.19 µM (active) and 1.01 µM (active) and 693 nM (active).
